The source of these data is PubChem BioAssay AID1159506 (National Center for Advancing Translational Sciences (NCATS), 2015).

Whole data set: some 59,000 sequences, median the read-out near -0.00055, cut for the lowest 2% near -2. This excerpt belongs to a sample that is enriched for the lowest values.

A short description of this experiment: Identification of proteins required for the processing of the EWS-FLI1 nascent transcript.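 Further: robust z of luciferase light less the median z of siRNAs with the same seed.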 To be noted: TC32 Ewing sarcoma NR0B1-luc vs CMV-luc (EWS-FLI1 target promoter against control promoter), 48 h; screened at 20 nM (by protocol). How it is done:
Ewing sarcoma (ES) cells depend on the EWS-FLI1 fusion transcription factor for cell survival. Using an assay of EWS-FLI1 activity and genome-wide siRNA screening we have identified proteins required for the processing of the EWS-FLI1 nascent transcript. Parallel genome-wide siRNA-mediated RNAi screens were conducted in Ewing sarcoma TC32 cell lines expressing a luciferase (luc) reporter protein driven by either the promoter of the EWS-FLI1 target gene NR0B1 (TC32-NR0B1-luc) or the CMV promoter (TC32-CMV-luc). Luciferase activity was assessed 48 hours post siRNA-transfection.
Twenty microl of serum-free media containing Lipofectamine RNAiMax (0.05 microl) was added to wells containing siRNA (0.8 pmol). Lipid and siRNA were allowed to complex for 45 min at ambient temperature before addition of 600 cells in RPMI-1640, 20% FBS to yield final transfection mixtures containing 20 nM siRNA in RPMI-1640, 10% FBS. Luciferase expression was measured using OneGlo (Promega, Madison, WI). The genome-wide screening campaign was conducted using Ambion's human genome library version 4.1 (Ambion, Austin TX). This library targets approximately 21000 human genes, three siRNAs per gene. Each siRNA is arrayed in an individual well of a 384-well plate. Parallel transfections were conducted in TC32-NR0B1-luc and TC32-CMV-luc cell lines and luciferase expression (OneGlo, Promega) was assayed 48 h later on a PerkinElmer Envision 2104 Multilabel plate reader (PerkinElmer, Waltham, MA). Qiagen's AllStars Negative control was incorporated on all screening plates for normalization (16 wells per plate). Qiagen, Germantown, MDsiGL4 was incorporated as a positive transfection control (16 wells per plate) on all plates. […] The raw luciferase data for the NR0B1- and CMV-luc screens were normalized and z-score-MAD transformed using standard methods (Chung et al., 2008). The miRNA-like seed sequence of every siRNA was determined and the median z-score for all siRNA sequences with the same seed sequence was calculated. This z-score was subtracted from the z-score associated with each siRNA with that seed sequence to generate a seed-adjusted z-score value (Z) that was used when the results for the three siRNAs corresponding to each gene were compared (Marine et al., 2012)
As to UGUCGUCAAAGUAUAAUCG against ETV5, the seed-corrected z-score was -2.12.

Sequence UUCUAUGAAAUCGUAAGGC against ME2 yielded a seed-corrected z-score of -0.054.

Sequence UGAGUCAUCCACGCAGUUC against PSCA registered a seed-corrected z-score of 0.371.

Sequence UCUACUUCUGUGGAUACUC against TALDO1 displayed a seed-corrected z-score of 0.332.

Take UAUUUGUCCAGGUAUGGUG against ERRFI1: the seed-corrected z-score turned out to be -0.215.

UCUAAUCCAAGUUCUACUG against AKAP5 yielded a seed-corrected z-score of -0.304.

On to UUCAUAACUCUGUUGUGCC against FNBP1L, for which the seed-corrected z-score is 0.0737.

With UCGGAAUAAAUUGAGCUGC against API5, the seed-corrected z-score was -16.5.

As to UGAUGAACUGGUUAUGAGG against LAPTM5, the seed-corrected z-score is 1.26.

Turning to UCUUUAUCUAGAGGCAUUC against LOC728040, the seed-corrected z-score is -2.35.

The sequence AUCGCGAACACUAACGUAC against SUB1 came in with a seed-corrected z-score of -0.141.

For the sequence UAGGAUUAAAUUAAUCCUC against GNE, the seed-corrected z-score turned out to be -0.0404.

In turn, UAUAGAGCUGCCGUCUCCG against ESRP2 registered a seed-corrected z-score of -0.989.

AUAGACAACUUUGAGGUCC against AP1S1 registered a seed-corrected z-score of -0.000301.

In turn, UAAGGGUCAAUGCAGUAGU against ZAR1L came in with a seed-corrected z-score of -0.414.

Turning to AAUGUCACAAAAGUUCCGU against PGLYRP3, the seed-corrected z-score is -0.707.

Consider UCUAAUACAAGGUUCAUAU against SNRPEP2, for which the seed-corrected z-score was -2.56.

On to AAAGGUACUUUACCAGAUG against MTX2, for which the seed-corrected z-score is 0.416.

UUCAUCACCAGCUCUUUCC against CLEC4F: the seed-corrected z-score was -0.0692.

Consider UUGGUAUCGAUUUUCUACC against ATRN, for which the seed-corrected z-score amounted to -0.607.

AAAACUUCAAAUACCAUGC against SRPK1 registered a seed-corrected z-score of -1.05.

In turn, UCAAUGAUCUCGAUGAUGA against PLEC came in with a seed-corrected z-score of -0.0712.

UAUCUAAUUGAUGACAUGC against ETAA1 came in with a seed-corrected z-score of 0.0808.

Turning to UUGGGAUAUAUUUAGCGGC against ITGB1BP2, the seed-corrected z-score is -2.58.

As for UAGCGAUUGUGAAUCUUGC against RNF19A, the seed-corrected z-score stood at -0.443.

Sequence ACUCGAAGCAUCUCGAUGG against HAS3 returned a seed-corrected z-score of -0.313.

AGGUGGAAGAGAAAUAUCU against OR4D11: the seed-corrected z-score is -0.264.

AAGGCUCUGACAACGAUUC against LMNB1 returned a seed-corrected z-score of -1.07.

Regarding UUAUUGACACUUGUUCAAG against COX7A1, the seed-corrected z-score came to 0.106.

In turn, AAACUUCACUGUUACUUGG against LYSMD1 had a seed-corrected z-score of -0.262.

On to UUUCGAGUUUCAAUGCUCC against SEC31A, for which the seed-corrected z-score was 0.675.

In the case of ACUAGUACUGGGAAGGUCC against CDKN1C, the seed-corrected z-score was -2.28.

Regarding UUAUCACCCAUAGGAGCCU against LOC400965, the seed-corrected z-score was 0.18.

In turn, UAGAAAGUCUUUACUAUGU against PIGA showed a seed-corrected z-score of -1.02.

On to UUCGUUACAGAACUGACCG against YEATS2, for which the seed-corrected z-score is -0.228.

In turn, UAUCUUCACUGAAUUGACC against ARL8B displayed a seed-corrected z-score of 0.269.

As to UUGGGAAGCAGGUGCAUGC against LAIR1, the seed-corrected z-score is -2.03.

For the sequence UGUGGUUCAACAAGAAGCU against CD177, the seed-corrected z-score was -1.65.

Take UCCCGAAUAACCAUUGAGC against RFX3: the seed-corrected z-score came out at -0.206.

In turn, AAAAGAUGCCCAUUCAUUG against DCDC2C displayed a seed-corrected z-score of 1.89.

UCCCAUUCCACUGCUACUG against RBMX returned a seed-corrected z-score of -2.45.

Sequence UUAGUUCGUUCCUCUGUGC against PSMC5 came in with a seed-corrected z-score of 1.1.

UCAACAUUAGGUUUCUUAG against TAF9B showed a seed-corrected z-score of 0.431.

Turning to UGACUGUCUUGCGUAUUUC against TTC21A, the seed-corrected z-score was 0.856.

UGACUUGGCACAGUAUAUC against FAM83A: the seed-corrected z-score came out at -0.413.

AUGGAGGUAAUGACGAUCA against UPK3B yielded a seed-corrected z-score of -2.86.

On to UGUCCAGAUAAGGAGACGC against PINLYP, for which the seed-corrected z-score was determined as -1.21.

AACCGAACAAAUGAAUAUC against TIA1 registered a seed-corrected z-score of -1.17.

In turn, UCUAUGUCGGGAUCGGUGC against LINC00467 returned a seed-corrected z-score of 0.416.

In turn, AACCUGUCAAUUAUCACUG against EBF1 yielded a seed-corrected z-score of 0.337.

For UAAGUUGCGAGCGUAGUGG against GAL3ST4, the seed-corrected z-score is -3.11.

The sequence UAUUAUUGUCUGGAACAUC against C12orf57 registered a seed-corrected z-score of 0.301.

Turning to UCAUAGUUUAGUUCUCGAG against BBS9, the seed-corrected z-score is 0.745.

In turn, UGAGCCUUGAGUGCACUGG against LOC729047 showed a seed-corrected z-score of 0.713.

The sequence UGAGCUACCAUAUGCUUCA against RBMY1F had a seed-corrected z-score of -0.266.

As to UCGGCGAUGUAGGAGAUGG against APBA2, the seed-corrected z-score was 0.0663.

UAUAUUGCUCGGUCAAGUC against RBM4 yielded a seed-corrected z-score of -0.89.

Sequence UAUCUGAGGAGUUCUGACC against SLC22A2 yielded a seed-corrected z-score of 0.452.

As to UCUCGUUCCACCAGAUCCG against OGFR, the seed-corrected z-score was 2.21.

Sequence UUGUUGAUCACUUUGACGG against IKZF3 registered a seed-corrected z-score of 0.604.

UUGGGUGUCAGCAGUACUG against PRRC2A returned a seed-corrected z-score of -2.05.

UUUCUAACAUAGGAUGCCG against PRKAR1A came in with a seed-corrected z-score of -0.515.

For UCAGAUUUCAGACCGCCCA against LINC00668, the seed-corrected z-score amounted to 0.167.

Take UAUCGUGAAACAGACUUCC against SND1: the seed-corrected z-score worked out at 0.0523.

UAUGCUCAAAUACCUUUGC against CAT displayed a seed-corrected z-score of 0.148.

As to UCACAAUUUAGUGUAAUAG against ETFBKMT, the seed-corrected z-score amounted to 0.195.
